GALK inh: qHTS Assay for Inhibitors of Human Galactokinase (GALK); Purified GALK, Kinase-Glo residual ATP luminescence; Potency, µM (doses to about 57.5 µM), without a hit: at the top dose activity change, negative = inhibition, actives largely listed as inhibitors; 0.007% of 270,000 active; AID 1868, 2009; note: potency is the fitted concentration of half-maximal effect
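ATP-depletion format; final 35 uM ATP, 100 uM D-galactose, 5 nM enzyme; pH 8.0 HEPES/Mg2+ buffer; 60 min RT; luminescence read 10 min after detection reagent.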
PKM2 activator: qHTS Assay for Activators of Human Muscle isoform 2 Pyruvate Kinase; Pyruvate kinase PKM (Homo sapiens), P14618; purified PKM2, Kinase-Glo ATP luminescence, activation; response scale: 0% is enzyme alone, no compound; Potency, µM (highest dose often 57.5 µM), for the others: top-dose activation, usual class: activators; 0.34% of 260,000 active; AID 1631, 2009; note: potency is the fitted concentration of half-maximal effect; nearly all actives have a fitted effect of over 55% in size
Target sequence (P14618 whole entry, looked up, canonical isoform): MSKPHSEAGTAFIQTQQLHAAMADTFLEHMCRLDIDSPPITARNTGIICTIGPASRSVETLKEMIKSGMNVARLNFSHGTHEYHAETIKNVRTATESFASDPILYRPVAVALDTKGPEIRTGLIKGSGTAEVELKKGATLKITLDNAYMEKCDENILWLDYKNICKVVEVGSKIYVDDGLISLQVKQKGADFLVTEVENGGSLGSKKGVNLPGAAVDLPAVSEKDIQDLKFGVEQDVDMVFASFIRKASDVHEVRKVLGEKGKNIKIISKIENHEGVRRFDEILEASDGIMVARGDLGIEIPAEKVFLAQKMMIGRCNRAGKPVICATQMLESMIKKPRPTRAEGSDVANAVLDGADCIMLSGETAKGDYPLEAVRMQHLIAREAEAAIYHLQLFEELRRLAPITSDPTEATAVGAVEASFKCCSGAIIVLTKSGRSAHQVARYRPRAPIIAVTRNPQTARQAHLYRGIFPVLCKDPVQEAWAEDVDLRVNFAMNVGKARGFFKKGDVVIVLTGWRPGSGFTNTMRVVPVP
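hPK-M2, >95% pure; 0.1 mM ADP / 0.5 mM PEP final; imidazole pH7.2 buffer w/ 7 mM MgCl2, 50 mM KCl; 1 h RT; Kinase-Glo lum. Intermediate enzyme activity for dual inhibitor/activator qHTS.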
TrxR1 substrate: qHTS Assay for Substrates of Mammalian Selenoprotein Thioredoxin Reductase 1 (TrxR1): qHTS. 0.01% of 390,000 active. purified TrxR1 substrate turnover, NADPH consumption readout. Potency, µM (highest dose often 114 µM), inactives show at the top dose activity change, negative = substrate turnover. AID 588456, 2011. Thioredoxin reductase 1, cytoplasmic (Rattus norvegicus), O89049; note: potency is the fitted concentration of half-maximal effect; nearly all actives have a fitted effect of over 50% in size
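Rat TrxR1, dispensed at 90 nM, was prereduced with 400 uM NADPH (final) for 5 min at ~22 deg C, then incubated with compound 15 min before 400 uM selenite. A first-read NADPH fluorescence drop versus no-compound background flagged substrates.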
TrxR1 inh: qHTS Assay for Inhibitors of Mammalian Selenoprotein Thioredoxin Reductase 1 (TrxR1): qHTS. recombinant rTrxR1, NADPH fluorescence consumption, selenite substrate. 1% of 390,000 active. Potency, µM (top dose mostly 114 µM), inactives show at the top dose activity change, negative = inhibition, actives largely listed as inhibitors. Thioredoxin reductase 1, cytoplasmic (Rattus norvegicus), O89049; note: potency is the fitted concentration of half-maximal effect; nearly all actives have a fitted effect of over 65% in size
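Rat TrxR1 (90 nM in the dispensed reagent) was pre-reduced with 400 uM NADPH for 5 min at room temperature, then incubated with compound for 15 min. After 400 uM selenite was added, NADPH fluorescence (Ex 340/Em 450 nm) was followed for 8 min.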
PI4K2A block: qHTS for small molecular inhibitors of PI4K2A. Phosphatidylinositol 4-kinase type 2-alpha (Homo sapiens), Q9BTU6. purified PI4K2A, ADP-Glo luminescence, 1 h; stronger effect = lower value. activity change, negative = inhibition, % at 76.9 µM. 0.13% of 420,000 active; in the data active = activity change below about -50%; inconclusive = mostly about -30% to -49%;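 note: -100% = wells without enzyme as full effect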
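PI4K2A activity was measured by ADP-Glo luminescence: enzyme (4 ug/mL stock) and phosphatidylinositol (1.2 mM stock) in Tris pH 7.5/MgCl2/EGTA/Triton X-100 buffer were reacted with ATP (300 microM stock) for one hour at ambient temperature.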
Active calls of the source: *; ? = inconclusive; . = no result given; [ ] = dose if it differs, or a comment. Shown are actives, neighbours in structure and some others; about 1.2% of the full set was active somewhere. Unless noted, calls come from the whole dose curve; as a rule, active = well fitted curve in the direction sought with a large enough effect; inconclusive = small, poorly fitted or top-dose-only effect, or another doubt; inactive = no such curve, though single readings can be large; an effect the other way counts as inactive or inconclusive. Unless noted, % is set by controls: 0 for no effect and ±100 for the full control effect.

SMILES	GALK inh	PKM2 activator	TrxR1 substrate	TrxR1 inh	PI4K2A block
O=C(/C=C/c1ccco1)NC(=S)Nc1cccc(C(=O)O)c1	-6%	.	-2%	40µM*	-12
CCOC(=O)c1cc([N+](=O)[O-])cc([N+](=O)[O-])c1Sc1ncnc2nc[nH]c12	.	.	0%[57.1 µM]	0.45µM*	25
N#Cc1ccccc1NC(=S)NC(=O)c1cccs1	12%	2%	-7%	2.2µM*	33
Cc1cccc(N(CC(N)=O)C2SC(=O)N(Cc3cccc(C(=O)O)c3)C2=O)c1 (stereo unspecified)	.	.	2%	-14%	-1
CC(=O)Nc1ccc(NC(=O)COC(=O)/C(=C/c2ccccc2)n2nnnc2C)cc1	6%	14%	2%	71µM*	-9
CCN1CCN(C(c2ccccc2Cl)c2c(O)cc(C)n(CCOC)c2=O)CC1 (stereo unspecified)	.	.	-2%[57.1 µM]	10µM*	0
Cc1ccccc1NC(=O)C(=Cc1ccc(C(=O)O)cc1)C(=O)Nc1ccccc1C	9%	7%	-9%[57.1 µM]	-25%	-25
O=C(CCl)N1c2ccccc2Oc2ccc3ccccc3c21	.	.	8%	2.5µM*	-6
CCC[C@H]1[C@@H](OC(=O)Oc2ccc([N+](=O)[O-])cc2)CC[C@@]23CCCN2C(=O)CCC[C@@H]13	.	.	.	.	-2
O=C(NC1CCCC1)C(c1ccc(F)cc1)N(Cc1ccc(Cl)cc1)C(=O)CCl (stereo unspecified)	-4%	-1%	-5%	?	-1
CCOC(=O)C1=C(Cc2ccc(Cl)cc2)C(=O)c2ccccc2C1=O	0%	1%	6%	10µM*	-9
Cc1ccc(-c2nc(CS(=O)CC(=O)NCc3ccc(Cl)cc3)c(C)o2)cc1 (stereo unspecified)	2%	8%	6%[57.1 µM]	-10%[57.1 µM]	-7
COc1ccc2c(c1)c(=O)c(S(=O)(=O)c1ccccc1)cn2CC(=O)Nc1ccc(C)c(Cl)c1	.	.	7%	16%	0
Cc1ccc2c(=O)cc(C(=O)Nc3cccc(Cl)c3C)oc2c1C	.	.	0%	12%	4
O=C(CSc1nnc(-c2ccccn2)n1Cc1ccco1)Nc1ccc(Oc2ccccc2)cc1	.	.	.	.	-1
COc1ccc(C(=O)CN2CCN(c3ccc(F)cc3)CC2)cc1OC	1%	3%	2%	20µM*	1
C=C(C)CSc1nc2sc3c(c2c(=O)n1Cc1ccccc1)CC(C)(CC)OC3 (stereo unspecified)	.	.	-13%	-32%	2
Cc1cc(-c2n[nH]c(=S)n2N=Cc2cccc(OCc3ccccc3)c2)n[nH]1	.	.	.	.	-2
Cc1ccccc1CNc1nc(N(C)C)nc2c1cnn2C	.	.	4%[57.1 µM]	8%[57.1 µM]	0
COc1ccccc1N1CCN(C(=O)/C=C/c2ccco2)CC1	1%	?	-7%	40µM*	3
CCN1/C(=C\C(=S)Nc2ccccc2)Sc2ccccc21	-1%	5%	-6%[57.1 µM]	17%[57.1 µM]	3
CN(CC(=O)Nc1ccc(Cl)cc1)S(=O)(=O)c1ccc2c(c1)n(C)c(=O)c(=O)n2C	-4%	.	10%	9%	9
COc1cccc(NC(=S)NC(=O)/C=C/c2ccco2)c1	0%	-20%[11.5 µM]	6%[57.1 µM]	-31%[57.1 µM]	-10
COc1ccc(N2C(=O)CC(Cc3ccccc3)C2=O)cc1 (stereo unspecified)	-3%	0%	2%	16%	-4
CCn1c(C)c(C)c2cc(C(=O)NCCc3ccco3)ccc21	8%	28µM*	-4%	-18%	-15
SMILES	GALK inh	PKM2 activator	TrxR1 substrate	TrxR1 inh	PI4K2A block
O=C(/C=C/c1ccco1)N1CCc2ccccc21	-2%	-44%	-12%	56µM*	-53*
COc1ccc(CCC(=O)NCc2ccco2)cc1	1%	11%	16%[57.1 µM]	11µM*	-12
Cc1cc(=O)oc2c(CN3CCCC3)c(O)ccc12	-3%	.	836%	18µM*	-1
CN(C)S(=O)(=O)c1ccc(C(=O)NCCN2C(=O)S/C(=C\c3cccnc3)C2=O)cc1	-1%	16µM*	-14%[57.1 µM]	20%[57.1 µM]	-18
O=C(/C=C/c1cccnc1)/C=C/c1cccnc1	0%	12%	-12%	18µM*	?
CCOc1ccc(CN(C(=O)/C=C/c2ccco2)C2CCS(=O)(=O)C2)cc1 (stereo unspecified)	6%	-1%[0.46 µM]	-5%	?	-3
COc1ccc2c([N+](=O)[O-])c(Cl)[nH]c2c1	-3%	-1%	-1%	14µM*	-17
Cc1ccc(NC(=O)Cn2c(=O)n(Cc3nc(-c4ccccc4)no3)c(=O)c3ccccc32)c(C)c1	.	.	3%	19%	1
Cc1ccc2cccc(NC(=O)C(C)(C)Oc3ccc(Br)cc3)c2n1	.	.	5%	32%	3
COCCCNc1oc(COc2ccc(Cl)cc2Cl)nc1C#N	-2%	8%	-9%	25µM*	-7
O=C(c1ccco1)N1CCN(Cc2ccc(Cl)cc2)CC1	-3%	-1%	-7%[57.1 µM]	5%[57.1 µM]	-65*
COc1ccc(NC(=S)NC(=O)c2ccc3c(c2)OCCO3)cc1	.	.	-13%	3.5µM*	2
COC(=O)CSc1[nH]c2ccc(F)cc2c1[N+](=O)[O-]	0%	29%	-2%	35µM*	3
COc1ccc(N2C(=O)C(CC(=O)Nc3ccc(F)cc3)N(CCC3=CCCCC3)C2=O)cc1 (stereo unspecified)	.	.	-3%	18%	-3
COc1cc(NC(=O)CC2C(=O)N(c3cccc(C)c3)C(=O)N2Cc2ccc(F)cc2)cc(OC)c1 (stereo unspecified)	.	.	4%	36%	-7
CCNc1nc(NCC)nc(OCCOC(=O)c2ccccc2)n1	6%	14µM*	-4%	3%	4
Cc1cc(C)nc(SCc2cc(=O)c(OC(=O)c3ccc(Cl)c([N+](=O)[O-])c3)co2)n1	-3%	-1%	-2%	?	0
COc1ccc(NC(=O)CC(C)n2nc(C)cc2C)cc1Cl (stereo unspecified)	.	.	-5%[57.1 µM]	4%[57.1 µM]	-3
CSc1ccccc1OCc1cc(C(=O)N(C)Cc2ccc3nsnc3c2)no1	3%	-8%	-9%	-10%	-1
CCC(=O)N(CCC(c1ccco1)C(C)C)Cc1ccccc1 (stereo unspecified)	-1%	15%	-4%[57.1 µM]	7%[57.1 µM]	-22
CCOC(=O)c1ccc(NC(=O)CC(=O)Nc2ccc3nc4n(c(=O)c3c2)CCCCC4)cc1	.	.	-7%	-6%	-9
C#CCOCCOCCOCCNc1nc(N2CCN(C(=O)[C@H](Cc3cc4ccccc4[nH]3)n3cc([C@@H](N)C(C)CC)nn3)CC2)nc(N2CCN(C(=O)[C@H](CCCCN)n3cc([C@@H](N)CO)nn3)CC2)n1 (stereo partly specified)	-3%	-1%	.	.	.
O=C(CC[C@H]1O[C@@H](n2cnc3c(NC(=O)c4ccccc4)ncnc32)[C@H](O)[C@@H]1O)NCc1ccc(OC(F)(F)F)cc1	.	.	.	.	0
Cc1ccc(NC(=O)c2cc(N3C(=O)C=CC3=O)ccc2N2CCOCC2)cc1Cl	0%	2%	-9%	3.5µM*	7
Cc1ccc2nc(-c3ccc(N)cc3)sc2c1	7%	-17%	380%	?	-13

Screening data deposited in PubChem by National Center for Advancing Translational Sciences (NCATS).
